This passage reports growth results from PubChem BioAssay (NCI).

About 83,000 compounds went through this panel and 20% of them were active in at least one assay; those are over-represented in the sample as a whole.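 96-well plates, one dose, 48 hours. Percent growth reported; active if below 10.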 Values without a mark were called inactive. Active and inactive are the calls of the source.

In this test the test system is HL-60(TB) leukemia. Description: NCI-60 one-dose screen, 48 h (100 = growth as untreated, 0 = no growth, -100 = all killed). The following applies: 10 µM unless noted.
`COC(=O)[C@]12CC[C@@H](C)[C@H](C)[C@@H]1C1=CC[C@@H]3[C@@]4(C)C=C(O)C(=O)C(C)=C4CC[C@@]3(C)[C@]1(C)CC2`: the growth is 4.09% (active). Consider `COc1cc2c3c(n(CCCCNCCCn4c5c(c6cc(OC)c(OC)cc6c4=O)C(=O)c4cc6c(cc4-5)OCO6)c(=O)c2cc1OC)-c1cc2c(cc1C3=O)OCO2`, for which the growth is 93.7%.

Turning to `CCOc1cc(/C=C/C(=O)CC(=O)/C=C/c2ccc(OC(=O)CNCCN(CC)CC)c(OCC)c2)ccc1OC(=O)CNCCN(CC)CC`, the growth was -30.5% (active). The same measure for `c1cc[n+](Cc2c3ccccc3cc3c2ccc2ccccc23)cc1`: 36%. In the case of `CCCCn1sc(=O)n(Cc2ccc(CNC(=O)OCc3ccc4c(Cl)cc(Cl)c(O)c4n3)cc2)c1=O`, the growth is 67.9%. Take `O=S(=O)(O)c1cccc(Nc2ccc3ccccc3c2)c1`: the growth is 89.9%. In the case of `CCCCCC/C=C1\CCC(CN2CCCC2)C1=O` (stereo not given), the growth was 62.2%.

On to `CCOC(=O)c1c(C)nc2c(c1N)/C(=C/c1ccc(OC)cc1)C(=O)N2Cc1ccc(F)cc1`, for which the growth was 4.72% (active).

Regarding `COc1ccc2c(c1)sc1nc(-c3ccccc3)c(-c3cccnc3)n12`, the growth was 105%. Consider `CC1=C([Se]CC(OC(=O)[C@@H](CO)NC(=O)OC(C)(C)C)C(=O)NCCCCCC(=O)OCc2ccccc2)C(=O)c2ccccc2C1=O` (stereo not given in full), for which the growth was -32.9% (active). The same measure for `CC/C=C\C[C@H](O)C/C=C1/C(=O)C=C[C@@H]1C/C=C\CCCC(N)=O`: -30.9% (active); for `O=[N+]([O-])c1ccc(N/N=C\c2cc(Cl)ccc2O)nc1`: -2.47% (active); for `CC(=O)OC(C(=O)c1ccccc1)c1ccccc1` (stereo not given): 114%.

For `CCNCCNc1cc(-c2ccc(C(F)(F)F)cc2)c(C#N)c2nc3ccccc3n12`, the growth was -65.9% (active). For `O=C(Nc1nc2ccccc2s1)c1cc(-c2ccc(F)cc2)n2nc(-c3ccccc3)cc2n1`, the growth was 107%. `C=C1C(=O)O[C@H]2[C@H]1CC/C(COC(=O)CCCCCCCCC(=O)OC/C1=C/CC[C@@]3(C)O[C@H]3[C@H]3OC(=O)C(=C)[C@@H]3CC1)=C\CC[C@@]1(C)O[C@@H]21`: the growth was -32.8% (active).

For `COc1cccc(C2CC(=O)Nc3c2c(C)nn3-c2nc3ccccc3[nH]2)c1OC` (stereo not given), the growth is 18.9%. Turning to `COc1ccc2c(c1)c(-c1nc(-c3c[nH]c4c(Cl)nccc34)cs1)cn2C`, the growth is 108%. For `C#CCOc1cccc(Nc2ncnc3ccc(NC(=O)C=C)cc23)c1`, the growth was 29.3%.

`O=S(=O)(c1ccccc1)N1CCCN(c2nc(-c3ccccc3)nc3nc(-c4ccccc4)oc23)CC1`: the growth is 102%. For `CC(=O)n1cc([C@H]2CC[C@H](c3cn(C(C)=O)c4ccccc34)c3c2[nH]c2ccccc32)c2ccccc21`, the growth is 111%. The value for `CC1=C2[C@@H](CC1)[C@]1(C)O[C@@](c3ccccc3)(C[C@H]1OC(=O)CO)[C@H]2OC(=O)/C=C/c1ccccc1` was 88.5%; that for `N#Cc1cc(-c2cc3ccccc3o2)oc1N` was -49.3% (active).

Take `C=C(C)[C@@H]1CC[C@]2(COCCCN)CC[C@]3(C)[C@H](CC[C@@H]4[C@@](C)(CCCNCCCN)[C@H](C(=C)C)CC[C@]43C)[C@@H]12`: the growth is -9.28% [100 µM] (active). Consider `COc1cccc(-c2nn(C(C)(C)C)cc2-c2ccnc(NCCCNS(=O)(=O)c3ccc(C)cc3)c2)c1`, for which the growth is 105%.
